What all share (assay): protein binding microarray; high values mean tight binding
Details in all cases: dsDNA, one strand shown

Assay [1] deals with RELARELA (p65 homodimer) (Homo sapiens, UniProt Q04206 1-307).
Assay [2] concerns the target p50p50 homodimer (Homo sapiens, UniProt P19838 7-356).
For assay [3], the target named is T1, p52p52 homodimer (Homo sapiens, UniProt Q00653 4-332).
T1 sequence: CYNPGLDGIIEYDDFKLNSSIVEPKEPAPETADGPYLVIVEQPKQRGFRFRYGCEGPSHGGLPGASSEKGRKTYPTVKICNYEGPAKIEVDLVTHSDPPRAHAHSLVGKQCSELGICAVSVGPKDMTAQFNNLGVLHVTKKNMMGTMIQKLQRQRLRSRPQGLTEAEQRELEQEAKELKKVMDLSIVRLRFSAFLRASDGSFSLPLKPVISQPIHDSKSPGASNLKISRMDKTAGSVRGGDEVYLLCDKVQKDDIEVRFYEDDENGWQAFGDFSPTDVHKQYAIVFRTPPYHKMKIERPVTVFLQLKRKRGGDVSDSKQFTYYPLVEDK

The target in assay [4] is RELA (p65) subunit of heterodimer;p50 subunit (Homo sapiens;Homo sapiens, UniProt Q04206;P19838 1-307;7-356).
Chain of RELA (p65) subunit of heterodimer;p50 subunit (Q04206 1-307, chain 1 of 2): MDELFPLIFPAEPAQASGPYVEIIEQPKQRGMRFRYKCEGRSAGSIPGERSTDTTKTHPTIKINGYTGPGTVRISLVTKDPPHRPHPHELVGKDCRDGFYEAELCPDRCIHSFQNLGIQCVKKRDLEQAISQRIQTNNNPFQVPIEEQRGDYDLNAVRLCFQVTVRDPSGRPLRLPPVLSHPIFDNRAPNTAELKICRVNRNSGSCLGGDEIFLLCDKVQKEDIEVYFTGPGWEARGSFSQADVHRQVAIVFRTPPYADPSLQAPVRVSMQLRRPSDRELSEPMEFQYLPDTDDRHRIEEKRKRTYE
Chain of RELA (p65) subunit of heterodimer;p50 subunit (P19838 7-356, chain 2 of 2): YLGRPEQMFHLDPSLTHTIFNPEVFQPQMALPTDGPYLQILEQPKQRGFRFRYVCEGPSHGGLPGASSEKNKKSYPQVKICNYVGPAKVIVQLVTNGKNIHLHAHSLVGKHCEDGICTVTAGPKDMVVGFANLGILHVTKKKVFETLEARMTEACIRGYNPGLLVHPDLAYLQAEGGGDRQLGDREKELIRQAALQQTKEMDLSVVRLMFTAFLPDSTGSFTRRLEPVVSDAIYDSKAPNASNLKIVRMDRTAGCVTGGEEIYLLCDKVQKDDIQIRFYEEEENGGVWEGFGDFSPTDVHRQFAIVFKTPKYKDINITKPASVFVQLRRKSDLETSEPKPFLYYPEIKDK
Assay [5] concerns the target RELA (p65) subunit of heterodimer;p52 subunit (Homo sapiens;Homo sapiens, UniProt Q04206;Q00653 1-307;4-332).
The target of assay [6] is RELB subunit;p50 subunit (Homo sapiens;Homo sapiens, UniProt Q01201;P19838 120-401;7-356).
For assay [7], the target named is T2, RELB subunit;p52 subunit (Homo sapiens;Homo sapiens, UniProt Q01201;Q00653 120-401;4-332).
T2 sequence 1: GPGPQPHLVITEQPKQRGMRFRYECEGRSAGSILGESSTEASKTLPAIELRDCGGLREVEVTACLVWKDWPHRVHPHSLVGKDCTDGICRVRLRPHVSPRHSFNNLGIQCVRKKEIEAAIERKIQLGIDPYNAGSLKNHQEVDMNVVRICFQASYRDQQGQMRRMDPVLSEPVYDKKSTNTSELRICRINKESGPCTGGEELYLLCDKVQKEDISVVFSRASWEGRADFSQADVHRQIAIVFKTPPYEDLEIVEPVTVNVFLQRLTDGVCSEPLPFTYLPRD
T2 sequence 2: T1 sequence

The target of assay [8] is C-Rel subunit;p50 subunit (Homo sapiens;Homo sapiens, UniProt Q04864;P19838 1-285;7-356).
For assay [9], the target named is T3, C-Rel subunit;p52 subunit (Homo sapiens;Homo sapiens, UniProt Q04864;Q00653 1-285;4-332).
T3 sequence 1: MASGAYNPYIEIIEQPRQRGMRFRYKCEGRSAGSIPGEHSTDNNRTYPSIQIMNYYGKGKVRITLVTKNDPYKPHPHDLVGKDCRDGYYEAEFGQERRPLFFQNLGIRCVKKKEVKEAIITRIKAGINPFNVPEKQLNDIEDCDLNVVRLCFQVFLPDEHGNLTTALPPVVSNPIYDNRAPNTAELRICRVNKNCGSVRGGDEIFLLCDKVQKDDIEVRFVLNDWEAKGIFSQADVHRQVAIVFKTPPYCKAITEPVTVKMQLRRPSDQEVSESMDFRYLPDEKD
T3 sequence 2: T1 sequence

Chain of RELARELA (p65 homodimer) (Q04206 1-307): as the sequence (Q04206 1-307, chain 1 of 2) above
Chain of p50p50 homodimer (P19838 7-356): as the sequence (P19838 7-356, chain 2 of 2) above

As for CAGAGTATCCT, the binding signal was -0.548 z-score in assay [1]; -1.79 z-score in [2]; -0.651 z-score in assay [3]; -0.987 z-score in [4]; -1 z-score in [5]; -1.11 z-score in assay [6]. The binding signal in [7] was -0.991 z-score; in assay [8] it was -1.45 z-score; in [9] it was -1 z-score.
For AGAGGAGCCCC, the binding signal was -0.573 z-score in [1]; 0.291 z-score in assay [2]; 0.0479 z-score in assay [3]; -0.113 z-score in [4]; -0.0242 z-score in assay [5]; 0.0681 z-score in assay [6]. Besides, the values for the binding signal in assay [7], in [8] and in [9] were 0.0342 z-score, -0.0137 z-score and -0.225 z-score, respectively.
As to GAGAGGACCCC, the binding signal in [1] is -0.845 z-score; in [2], -0.858 z-score; in assay [3] it was -0.455 z-score; in assay [4], -0.636 z-score; in assay [5], -0.537 z-score; in assay [6], -0.461 z-score. In addition, the binding signal was -0.392 z-score in [7], -0.607 z-score in [8] and -0.571 z-score in [9].
As for CAATGGGCCCC, the binding signal was -0.62 z-score in assay [1]; -0.565 z-score in assay [2]; -0.242 z-score in assay [3]; -0.699 z-score in assay [4]; -0.472 z-score in assay [5]; -0.379 z-score in [6]. The binding signal in assay [7] is -0.185 z-score; in assay [8], -0.565 z-score; in [9], -0.638 z-score.
As for CAAGGGTCCCT, the binding signal in [1] was -0.447 z-score; in assay [2] it was 0.337 z-score; in [3] it was 0.26 z-score; in assay [4], -0.269 z-score; in assay [5], 0.0513 z-score; in assay [6], 0.363 z-score. For the same sequence, the binding signal in [7] was 0.276 z-score; in assay [8] it was -0.315 z-score; in assay [9], -0.166 z-score.
Turning to AGAGGCCTCCT, the binding signal was -0.539 z-score in [1]; -1.92 z-score in assay [2]; -0.785 z-score in [3]; -1.08 z-score in assay [4]; -1.07 z-score in assay [5]; -1.08 z-score in [6]. Also, the binding signal in assay [7] was -0.973 z-score; in assay [8] it was -1.66 z-score; in [9], -0.937 z-score.
In the case of AAGTATGCCCC, the binding signal in [1] was 0.441 z-score; in assay [2], 0.0869 z-score; in assay [3], -0.0889 z-score; in assay [4] it was 0.289 z-score; in assay [5], 0.0585 z-score; in assay [6], 0.197 z-score. The binding signal in [7] worked out at 0.2 z-score; in assay [8], 0.628 z-score; in assay [9] it was 0.354 z-score.
As to AAAAGGATCCT, the binding signal is -0.683 z-score in assay [1]; -1.24 z-score in assay [2]; -0.703 z-score in [3]; -1.11 z-score in assay [4]; -1.09 z-score in [5]; -1.05 z-score in assay [6]. For the same sequence, the binding signal in assay [7] is -0.866 z-score; in assay [8] it was -1.6 z-score; in assay [9] it was -0.998 z-score.
With GAGGATTCCCC, the binding signal in assay [1] was 2 z-score; in assay [2], 1.1 z-score; in [3] it was 2.67 z-score; in assay [4] it was 2.18 z-score; in assay [5], 2.19 z-score; in assay [6] it was 2.43 z-score. Further, the figures for the binding signal in assay [7], in [8] and in [9] were 2.09 z-score, 1.54 z-score and 2.11 z-score, respectively.
Regarding AGAGGTGTCCT, the binding signal in assay [1] is -0.184 z-score; in assay [2], -1.69 z-score; in [3], -0.541 z-score; in [4], -0.927 z-score; in [5] it was -0.707 z-score; in [6] it was -0.854 z-score. Moreover, the binding signal in assay [7] is -0.664 z-score; in assay [8], -1.22 z-score; in [9], -0.658 z-score.
Regarding GGGGTCATCCT, the binding signal in [1] is -0.528 z-score; in assay [2], -0.376 z-score; in assay [3], -0.115 z-score; in [4], -0.626 z-score; in assay [5], -0.394 z-score; in assay [6] it was -0.425 z-score. In addition, the results for the binding signal in [7], in [8] and in assay [9] were -0.362 z-score, -0.494 z-score and -0.0992 z-score, respectively.
In the case of GAAATCCTCCT, the binding signal in assay [1] was -0.0844 z-score; in assay [2] it was -0.961 z-score; in assay [3], -0.613 z-score; in assay [4], -0.658 z-score; in [5] it was -0.961 z-score; in assay [6] it was -0.979 z-score. The figures for the binding signal in [7], in [8] and in assay [9] were -0.866 z-score, -0.982 z-score and -0.715 z-score, respectively.
Regarding CAGGAGGTCCT, the binding signal in assay [1] was 0.426 z-score; in [2], -1.52 z-score; in assay [3], -0.389 z-score; in assay [4] it was -0.781 z-score; in assay [5], -0.822 z-score; in [6] it was -0.523 z-score. For the same sequence, the values for the binding signal in assay [7], in assay [8] and in [9] were -0.466 z-score, -0.953 z-score and -0.415 z-score, respectively.
For the sequence CGGAACGTCCC, the binding signal in assay [1] turned out to be 1.16 z-score; in assay [2], 0.116 z-score; in assay [3] it was 0.505 z-score; in assay [4], 0.933 z-score; in assay [5] it was 0.956 z-score; in assay [6] it was 0.184 z-score. Further, the binding signal in assay [7] worked out at 0.327 z-score; in assay [8] it was 0.44 z-score; in assay [9], 0.748 z-score.
On to CGAAAGTTCCT, for which the binding signal in assay [1] is 0.451 z-score; in assay [2], -0.747 z-score; in assay [3] it was -0.53 z-score; in assay [4] it was -0.689 z-score; in assay [5], -0.651 z-score; in assay [6] it was -0.963 z-score. The values for the binding signal in assay [7], in [8] and in [9] were -0.709 z-score, -0.537 z-score and -0.406 z-score, respectively.

The values are drawn from article PMC3218832.
